Measurements: PubChem BioAssay (NCI)
“And” between values parts separate entries of the source, which are not always exact repeats. Equal entries are not always repeated. Compounds without any hit were thinned out: in the full panel of roughly 79,000, 15% have a hit. A structure can be active in one record and inactive in another. The source made the active and inactive calls. Cut-off read from the data, not from the text of the source: active = growth inhibition above about 70%; inactive = the rest.

How the values were obtained:
[1] = NCI Yeast Anticancer Drug Screen. Data for the wt1 strain (AID 149);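 note: 0% = growth of vehicle-treated wt1 cultures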; settings: S. cerevisiae wt1 strain (SPY 50644) growth inhibition, stronger effect = higher value
Method in brief: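 Readout: yeast growth inhibition, normalised to vehicle controls, in the wt1 strain exposed to test compounds.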

[2] = NCI Yeast Anticancer Drug Screen. Data for the rad50EPP+ strain (AID 151);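 note: 0% = growth of vehicle-treated control cultures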; settings: S. cerevisiae rad50 mutant strain, stronger effect = higher value
Method in brief: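 Strain rad50EPP+; compound exposure; % growth inhibition vs vehicle.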

[3] = NCI Yeast Anticancer Drug Screen. Data for the mgt1 strain (AID 153); settings: S. cerevisiae mgt1 mutant growth inhibition, stronger effect = higher value
Method in brief: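 Read-out: yeast growth inhibition vs vehicle control. Strain mgt1, drawn from a panel altered in DNA damage repair or cell cycle control.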

[4] = NCI Yeast Anticancer Drug Screen. Data for the rad50 strain (AID 155);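 note: 0% = growth of vehicle-only cultures of the same strain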; settings: S. cerevisiae rad50 strain growth inhibition, stronger effect = higher value
Method in brief: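 Compounds were tested on a yeast strain with an engineered DNA damage repair alteration; the reported value is growth inhibition normalised to vehicle treatment.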

[5] = NCI Yeast Anticancer Drug Screen. Data for the mec2-1 strain (AID 157); settings: S. cerevisiae mec2-1 strain, stronger effect = higher value
Method in brief: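 Cells of the genetically defined mec2-1 yeast strain are incubated with test compound. Inhibition of growth is calculated against vehicle-treated controls.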

[6] = NCI Yeast Anticancer Drug Screen. Data for the rad14 strain (AID 159);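 note: 0% = growth of vehicle-treated control cultures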; settings: S. cerevisiae rad14 strain growth inhibition, stronger effect = higher value
Method in brief: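 Compound-treated yeast with a defined DNA-repair lesion; growth inhibition normalised to vehicle-treated cultures.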

[7] = NCI Yeast Anticancer Drug Screen. Data for the sgs1 mgt1 strain (AID 161);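 note: 0% = growth of cultures given vehicle only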; settings: S. cerevisiae sgs1 mgt1 strain, stronger effect = higher value
Method in brief: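 Mutant yeast exposed to compound; growth scored against vehicle-only wells.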

[8] = NCI Yeast Anticancer Drug Screen. Data for the CLN2oe strain (AID 163);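 note: 0% = growth of vehicle-only control cultures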; settings: S. cerevisiae CLN2oe strain, stronger effect = higher value
Method in brief: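 Strain altered in cell-cycle control, incubated with compound; growth compared to solvent-treated controls.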

[9] = NCI Yeast Anticancer Drug Screen. Data for the cln2 rad14 strain (AID 165);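 note: 0% = growth equal to vehicle treated cultures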; settings: S. cerevisiae cln2 rad14 strain, stronger effect = higher value
Method in brief: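 The screen exposed genetically defined yeast (cln2 rad14) to test compounds and scored growth inhibition relative to vehicle-treated controls.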

[10] = NCI Yeast Anticancer Drug Screen. Data for the bub3 strain (AID 167); settings: S. cerevisiae bub3 mutant strain, stronger effect = higher value
Method in brief: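 Growth of a checkpoint-deficient yeast mutant is measured after compound exposure. Values represent inhibition relative to vehicle.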

[11] = NCI Yeast Anticancer Drug Screen. Data for the wt2 strain (AID 169);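 note: 0% = growth of vehicle-treated yeast cultures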; settings: S. cerevisiae wt2 strain growth inhibition, stronger effect = higher value
Method in brief: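 Steps: yeast strain treated with compound; growth recorded; inhibition calculated relative to cultures given vehicle alone.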

[12] = NCI Yeast Anticancer Drug Screen. Data for the mlh1 strain (AID 171);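 note: 0% = growth of vehicle-treated control cultures of the same strain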; settings: S. cerevisiae mlh1 strain growth inhibition, stronger effect = higher value
Method in brief: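 Yeast screen: mutant strain plus compound, growth scored against vehicle control wells.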

[13] = NCI Yeast Anticancer Drug Screen. Data for the sgs1 strain (AID 173);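 note: 0% = growth of vehicle-only control cultures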; settings: S. cerevisiae sgs1 mutant, stronger effect = higher value
Method in brief: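 Inhibition of yeast growth served as the measure. The mutant strain was treated with each compound, and growth was normalised to cultures receiving vehicle alone.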

[14] = NCI Yeast Anticancer Drug Screen. Data for the mlh1 rad18 strain (AID 175); settings: S. cerevisiae mlh1 rad18 strain growth inhibition, stronger effect = higher value
Method in brief: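 Compound-treated yeast growth, normalised to vehicle controls. Strain bears defined DNA repair mutations.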

[15] = NCI Yeast Anticancer Drug Screen. Data for the rad18 strain (AID 177); settings: S. cerevisiae rad18 mutant growth inhibition, stronger effect = higher value
Method in brief: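 Inhibition values reflect reduced yeast growth compared with vehicle-treated controls, using a strain engineered with a DNA damage repair defect.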

[16] = at 5.0 µM (retest, dose inferred, filed as 0.5)
[17] = at 50.0 µM (retest, dose inferred, filed as 5.0)

Measured: growth inhibition

CC(C)(C)[Si](C)(C)OCC1CCC(n2cnc3c(NC(=O)c4ccccc4)ncnc32)O1 (stereo unspecified)
active: [4]; at 50.0 µM 87.5% | [5]; at 50.0 µM 90% | [14]; at 50.0 µM 80.9%
inactive: [1]; at 1.2 µM 0% | [1]; at 3.7 µM 0% | [1]; at 11.0 µM 0% | [1]; at 33.0 µM 4% | [1]; at 100.0 µM -2% | [2]; at 1.2 µM -3% | [2]; at 3.7 µM -2% | [2]; at 11.0 µM 1% | [2]; at 33.0 µM 5% | [2]; at 100.0 µM 5% | [3]; at 1.2 µM -3% | [3]; at 3.7 µM -6% | [3]; at 11.0 µM 0% | [3]; at 33.0 µM 0% | [3]; at 100.0 µM -2% | [4]; at 1.2 µM 1% | [4]; at 3.7 µM -49% | [4]; [16] 0% | [4]; at 11.0 µM -28% | [4]; at 33.0 µM 2% | [4]; [17] 31% | [4]; at 100.0 µM 1% | [5]; at 1.2 µM -3% | [5]; at 3.7 µM 0% | [5]; [16] -2% | [5]; at 11.0 µM -1% | [5]; at 33.0 µM 0% | [5]; [17] 49% | [5]; at 100.0 µM 0% | [6]; at 1.2 µM -1% | [6]; at 3.7 µM -2% | [6]; at 11.0 µM 3% | [6]; at 33.0 µM 3% | [6]; at 100.0 µM 2% | [7]; [16] -1% | [7]; [17] 6% | [7]; at 50.0 µM 27.2% | [8]; at 1.2 µM -2% | [8]; at 3.7 µM 0% | [8]; at 11.0 µM 5% | [8]; at 33.0 µM -1% | [8]; at 100.0 µM -4% | [9]; [16] -4% | [9]; [17] 30% | [9]; at 50.0 µM 42.2% | [10]; at 1.2 µM 2% | [10]; at 3.7 µM 0% | [10]; [16] -2% | [10]; at 11.0 µM 1% | [10]; at 33.0 µM -2% | [10]; [17] 30% | [10]; at 50.0 µM 23.1% | [10]; at 100.0 µM -4% | [11]; at 1.2 µM -1% | [11]; at 3.7 µM 7% | [11]; at 11.0 µM -2% | [11]; at 33.0 µM 5% | [11]; at 100.0 µM -1% | [12]; at 1.2 µM 0% | [12]; at 3.7 µM -3% | [12]; at 11.0 µM -1% | [12]; at 33.0 µM -1% | [12]; at 100.0 µM -1% | [13]; at 1.2 µM -2% | [13]; at 3.7 µM -2% | [13]; at 11.0 µM 0% | [13]; at 33.0 µM 1% | [13]; at 100.0 µM 0% | [14]; [16] -5% | [14]; [17] 47% | [15]; at 1.2 µM -3% | [15]; at 3.7 µM 2% | [15]; at 11.0 µM -1% | [15]; at 33.0 µM 1% | [15]; at 100.0 µM -1%

c1ccc2[nH]c(-c3cscn3)nc2c1
active: [10]; at 100.0 µM 70%
33.4% (inactive) and 84.8% (active): [10]; at 50.0 µM
inactive: [1]; at 1.2 µM -1% | [1]; at 3.7 µM -3% | [1]; at 11.0 µM -2% | [1]; at 33.0 µM -5% | [1]; at 100.0 µM -4% | [2]; at 1.2 µM 0% | [2]; at 3.7 µM 0% | [2]; at 11.0 µM 3% | [2]; at 33.0 µM 16% | [2]; at 100.0 µM 29% | [3]; at 1.2 µM -2% | [3]; at 3.7 µM -2% | [3]; at 11.0 µM -5% | [3]; at 33.0 µM -5% | [3]; at 100.0 µM -7% | [4]; at 1.2 µM -2% | [4]; at 3.7 µM 3% | [4]; [16] -19% | [4]; at 11.0 µM -1% | [4]; at 33.0 µM 4% | [4]; [17] -2% | [4]; at 50.0 µM -4.2% and 39.9% | [4]; at 100.0 µM 11% | [5]; at 1.2 µM -2% | [5]; at 3.7 µM -8% | [5]; [16] -12% | [5]; at 11.0 µM -3% | [5]; at 33.0 µM -6% | [5]; [17] 4% | [5]; at 50.0 µM 7.6% and 38.2% | [5]; at 100.0 µM -8% | [6]; at 1.2 µM -4% | [6]; at 3.7 µM -5% | [6]; at 11.0 µM -3% | [6]; at 33.0 µM -5% | [6]; at 100.0 µM -2% | [7]; [16] -3% | [7]; [17] 13% | [7]; at 50.0 µM -4% and -3% | [8]; at 1.2 µM -7% | [8]; at 3.7 µM -3% | [8]; at 11.0 µM -7% | [8]; at 33.0 µM -11% | [8]; at 100.0 µM -19% | [9]; [16] -25% | [9]; [17] -24% | [9]; at 50.0 µM -19.7% and 32.1% | [10]; at 1.2 µM 6% | [10]; at 3.7 µM 8% | [10]; [16] 5% | [10]; at 11.0 µM 12% | [10]; at 33.0 µM 36% | [10]; [17] 56% | [11]; at 1.2 µM -3% | [11]; at 3.7 µM -3% | [11]; at 11.0 µM -6% | [11]; at 33.0 µM -5% | [11]; at 100.0 µM 0% | [12]; at 1.2 µM -2% | [12]; at 3.7 µM -2% | [12]; at 11.0 µM -7% | [12]; at 33.0 µM -3% | [12]; at 100.0 µM 11% | [13]; at 1.2 µM -1% | [13]; at 3.7 µM -3% | [13]; at 11.0 µM -1% | [13]; at 33.0 µM -3% | [13]; at 100.0 µM -2% | [14]; [16] 14% | [14]; [17] 1% | [14]; at 50.0 µM -37% and 39.7% | [15]; at 1.2 µM -1% | [15]; at 3.7 µM -3% | [15]; at 11.0 µM -2% | [15]; at 33.0 µM 3% | [15]; at 100.0 µM 18%
